Measured potencies and affinities stand elsewhere. Active and inactive are the calls of the source.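 The calls were made as follows: active = cytotoxic signal drop whose half-maximal concentration is at most twice the top valid dose; inconclusive = flat drop between 30% and 70%, or poor fit; inactive = the rest.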

This test in a line: loss of A549 viability via ATP – cell-based, plate reader, dry powder, set 7, cytotoxicity control, dose response (AID 743318). The settings on record: CellTiter-Glo ATP luminescence, 72 h; series mostly up to 26 µM. In general terms: Cellular ATP, detected with luciferase, serves as a proxy for viable cell number.
As to `Fc1ccc2[nH]c(=S)n(CCOc3ccccc3)c2c1`, the molecule was called inactive.

With `S=c1[nH]c2ccccc2n1CCOc1ccc(Cl)cc1`, the molecule was called inactive.

Regarding `CC(C)(C)c1ccccc1OCCn1c(=S)[nH]c2ccccc21`, the outcome was inactive.

Regarding `Cc1ccc(C)c(OCCn2c(=S)[nH]c3ccccc32)c1`, the molecule was called inactive.

`CCOc1ccc(OCCn2c(=S)[nH]c3ccccc32)cc1`: the call was inactive.

Consider `Cc1cccc(OCCn2c(=S)[nH]c3ccccc32)c1C`, for which the outcome was inactive.

Regarding `CC(C)c1ccccc1OCCn1c(=S)[nH]c2ccccc21`, the outcome was inactive.

Turning to `Cc1cccc(OCCn2c(=S)[nH]c3ccc(C(F)(F)F)cc32)c1`, the outcome was inactive.

With `S=c1[nH]c2ccccc2n1CCOc1ccccc1Cl`, the outcome was inactive.

As for `COc1cccc(OCCn2c(=S)[nH]c3ccccc32)c1`, the molecule was classed as inactive.

`Fc1cccc(OCCn2c(=S)[nH]c3ccccc32)c1`: the molecule was called inactive.

Take `S=c1[nH]c2cc(Cl)ccc2n1CCOc1ccccc1`: the molecule was classed as inactive.

`Cc1ccc(C(C)C)c(OCCn2c(=S)[nH]c3ccc(F)cc32)c1`: the molecule was called inactive.

For the molecule `Cc1ccc(OCCn2cnc3ccccc32)c(C(C)C)c1`, the outcome was inactive.

For `CSc1nc2ccccc2n1CCOc1cc(C)ccc1C(C)C`, the molecule was called inactive.

With `COCc1nc2ccccc2n1CCOc1ccc(C(C)(C)C)cc1`, the outcome was inactive.

Regarding `Cc1cccc(OCCn2c(=S)[nH]c3ccccc32)c1`, the outcome was inactive.

`Cc1ccc(C(C)C)c(OCCn2c(=S)[nH]c3ccccc32)c1`: the molecule was classed as inactive.

Consider `Cc1ccc(C(C)C)c(OCCn2c(=S)[nH]c3cccc(Cl)c32)c1`, for which the molecule was called inactive.

Regarding `CC(C)c1ccc(OCCn2c(=S)[nH]c3ccccc32)cc1`, the outcome was inactive.

Take `Cc1ccc2c(c1)[nH]c(=S)n2CCOc1ccccc1`: the result was inactive.

As for `Fc1ccccc1OCCn1c(=S)[nH]c2ccccc21`, the molecule was classed as inactive.

Turning to `CC(C)c1ccccc1NCCn1c(=S)[nH]c2ccccc21`, the result was inactive.

On to `Fc1ccc(OCCn2c(=S)[nH]c3ccccc32)cc1`, for which the outcome was inactive.

For the molecule `S=c1[nH]c2cccc(Cl)c2n1CCOc1ccccc1`, the outcome was inactive.

The values are drawn from PubChem BioAssay AID743318 (Broad Institute, 2014).
